From PubChem BioAssay
Rows were chosen to be rich in hits. Some 9% of all compounds tested hit in one or more screens of this group.
LMNA splice mod = modulators of lamin A splicing | Potency, µM (series often up to 46.1 µM), hits mostly inhibitors | HeLa LMNA splicing GFP/RFP minigene ratio, 48 h | 0.01% of 200,000 active | AID 1487; active = well fitted inhibition curve with a large enough effect in the signal ratio, with a control signal flat, not every such curve was filed as active; inconclusive = small, poorly fitted or top-dose-only effect, or effect the other way, or a change in a side signal; the % refers to the signal ratio
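Read-out is the ratio of GFP to DsRed2 object intensity, acquired by 488 nm laser-scanning cytometry on HeLa lamin A-EGFP minigene reporter cells. Compound incubation 48 hrs at 37 °C in Opti-MEM with 2% FBS; DMSO 0.5% final.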
Luc counter = Kinase-Glo luciferase inhibition (counter-screen) | 0.28% of 200,000 active | Q27757 | Potency, µM (doses to about 38.3 µM), most hits filed as inhibitors | Kinase-Glo luciferase, ATP luminescence, 8 min; note: nearly all actives have a fitted effect of over 60% in size
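Kinase-Glo luciferase light output from ATP and luciferin was measured with 10 uM ATP, within the enzyme's linear range. Buffer: 50 mM imidazole pH 7.2, 50 mM KCl, 7 mM MgCl2, 0.01% Tween 20, 0.05% BSA; luminescence read after 8 min at ambient temperature.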
HPGD block = inhibitors of human 15-hydroxyprostaglandin dehydrogenase (HPGD); 4.3% of 150,000 active; P15428; Potency, µM, usual class: inhibitors; purified HPGD, NADH fluorescence kinetic, PGE2 substrate; active = well fitted inhibition curve with a large enough effect, not every such curve was filed as active; inconclusive = small, poorly fitted or top-dose-only effect, or another doubt; inactive = no such curve, though single readings can be large or run the other way
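NADH formation kinetics: reaction with 30 uM PGE2 and 1 mM NAD+ (final), 20 nM enzyme, Tris-HCl pH 8 with Tween 20, after 15 min compound preincubation at room temperature. Fluorescence change, last versus first of five reads.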
ALDH1A1 block = ALDH1A1 (human) enzyme inhibition. P00352. Purified ALDH1A1, NADH fluorescence, propionaldehyde substrate. Potency, µM (series often up to 75.3 µM), hits mostly inhibitors. 7.3% of 220,000 active. AID 1030; active = well fitted inhibition curve with a large enough effect, not every such curve was filed as active; inconclusive = small, poorly fitted or top-dose-only effect, or another doubt; inactive = no such curve, though single readings can be large or run the other way
Target sequence (P00352 whole entry, looked up): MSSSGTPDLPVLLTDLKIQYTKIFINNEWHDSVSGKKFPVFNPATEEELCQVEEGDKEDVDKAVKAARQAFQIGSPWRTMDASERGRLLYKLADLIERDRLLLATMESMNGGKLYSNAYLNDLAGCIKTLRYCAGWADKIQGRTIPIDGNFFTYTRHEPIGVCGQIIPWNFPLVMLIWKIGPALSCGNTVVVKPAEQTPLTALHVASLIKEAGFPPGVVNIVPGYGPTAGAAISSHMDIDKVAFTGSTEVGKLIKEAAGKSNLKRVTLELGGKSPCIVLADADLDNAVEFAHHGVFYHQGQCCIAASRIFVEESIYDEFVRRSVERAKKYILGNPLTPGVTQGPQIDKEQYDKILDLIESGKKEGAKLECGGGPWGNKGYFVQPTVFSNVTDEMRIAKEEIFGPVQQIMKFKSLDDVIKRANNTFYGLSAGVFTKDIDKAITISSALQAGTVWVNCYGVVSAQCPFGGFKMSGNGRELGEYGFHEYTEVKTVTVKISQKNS
IMPase Li inh = cell-permeable IMPase inhibitors with lithium potentiation; CHO-M1 cells, IP1 TR-FRET (IP-One), carbachol + lithium; Potency, µM (series often up to 59.4 µM), hits mostly inhibitors; 0.35% of 210,000 active;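 note: IP1 builds up when IMPase is blocked and the TR-FRET signal falls; nearly all actives have a fitted effect of over 50% in size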
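Readout is a homogeneous TR-FRET IP1 immunoassay (Ex 320, Em 665 and 620), where raised cytosolic IP1 lowers signal. Cells were CHO-M1 treated 30 min at 37C with test compounds plus a little lithium; AC50 values came from Hill-equation fitting.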
Hits are given with their value. Unless noted, calls come from the whole dose curve; as a rule, active = well fitted curve in the direction sought with a large enough effect; inconclusive = small, poorly fitted or top-dose-only effect, or another doubt; inactive = no such curve, though single readings can be large; an effect the other way counts as inactive or inconclusive.

For Cc1cccc(NC(=O)CSc2nc3ccc(NC(=O)c4ccccc4)cc3s2)c1 the results were LMNA splice mod inactive.
CCN(CC)CCCNC(=O)c1cc2c(Cl)nc3ccccc3c2s1 was read as LMNA splice mod inconclusive, Luc counter inactive, ALDH1A1 block inconclusive and IMPase Li inh inactive.
Screening COc1cc(NC(=O)Cn2ncc(Cl)c(Cl)c2=O)c(C)cc1[N+](=O)[O-] returned LMNA splice mod inconclusive, Luc counter inactive, ALDH1A1 block 2µM and IMPase Li inh inactive.
CS(=O)(=O)NNC(=O)c1cc2cc3ccccc3nc2s1 was read as Luc counter inactive, ALDH1A1 block inconclusive and IMPase Li inh inactive.
For COc1ccc(C2NC(=S)NC(C)=C2C(=O)Nc2ccccn2)cc1 (stereo not drawn) the results were LMNA splice mod inactive, Luc counter inactive, ALDH1A1 block 14µM and IMPase Li inh inactive.
Screening Cn1cc(/C=C2\SC(=O)NC2=S)c2ccccc21 returned Luc counter inactive, ALDH1A1 block 1.4µM and IMPase Li inh inactive.
For Oc1csc(Cc2nc(-c3ccc(-c4ccccc4)cc3)cs2)n1 the results were LMNA splice mod inactive, Luc counter inactive, HPGD block inactive, ALDH1A1 block inconclusive and IMPase Li inh inactive.
For CCOC(=O)c1c(-c2ccc(C)cc2)csc1NC(=S)NC(=O)c1ccccc1 the results were LMNA splice mod inconclusive, Luc counter inactive, HPGD block inactive, ALDH1A1 block inactive and IMPase Li inh inactive.
COc1cccc(CN(C)C(=O)c2ccc(S(=O)(=O)N3CCCC3)cc2)c1OC was read as LMNA splice mod inconclusive, Luc counter inactive, HPGD block inactive, ALDH1A1 block 11µM and IMPase Li inh inactive.
For Cc1cc(C)nc(N(C#N)Cc2ccccc2)n1 the results were LMNA splice mod inactive, Luc counter inactive, HPGD block inactive, ALDH1A1 block 14.1µM and IMPase Li inh inactive.
For O=C(NCc1ccc2c(c1)OCO2)C1CC(c2ccccc2O)=NO1 (stereo not drawn) the results were LMNA splice mod inactive, Luc counter inactive, HPGD block inactive, ALDH1A1 block 11.2µM and IMPase Li inh inactive.
Screening O=C(c1cnccn1)N1CCC[C@@]2(CCN(Cc3ccccc3)C2)C1 returned Luc counter inactive, HPGD block inactive, ALDH1A1 block inactive and IMPase Li inh inactive.
Screening CCOC(=O)C1=C(c2ccccc2)NC(SCC(=O)NC2CCCCC2)=C(C#N)C1c1ccco1 (stereo not drawn) returned LMNA splice mod inactive, Luc counter inactive, HPGD block inactive, ALDH1A1 block 17.8µM and IMPase Li inh inactive.
COc1cccc(CNc2ccc(N3CCC(C)CC3)cc2)c1OC was read as LMNA splice mod inactive, Luc counter inactive, HPGD block inactive, ALDH1A1 block 13µM and IMPase Li inh inactive.
`O=C(Cn1c(=S)[nH]c2ccccc21)c1ccccc1` gave LMNA splice mod inconclusive, Luc counter inactive, HPGD block inactive, ALDH1A1 block inactive and IMPase Li inh inactive.
Screening c1ccc(Cn2ccnc2SCc2nnc(-c3ccccc3)o2)cc1 returned LMNA splice mod inconclusive, Luc counter inactive, HPGD block 25.1µM, ALDH1A1 block inactive and IMPase Li inh inactive.
For CCOc1ccc(C(=O)NCC(c2ccc3c(c2)OCO3)N2CCN(c3ccc(F)cc3)CC2)cc1 (stereo not drawn) the results were LMNA splice mod inactive.
`O=C(N=Nc1c(O)[nH]c2ccccc12)c1ccco1` gave LMNA splice mod inactive, Luc counter 10µM, ALDH1A1 block inactive and IMPase Li inh inactive.
Screening CC1=CN2C(=N)/C(=C/c3cn(CCCOc4ccccc4C)c4ccccc34)C(=O)N=C2S1 returned LMNA splice mod inactive, Luc counter inactive, HPGD block inconclusive, ALDH1A1 block inconclusive and IMPase Li inh inactive.
Screening COc1cccc(CN=CC2=C(O)CC(C)(C)CC2=O)c1OC returned LMNA splice mod inactive, Luc counter inactive, HPGD block inconclusive, ALDH1A1 block inconclusive and IMPase Li inh inactive.
CCOC(=O)c1ccc(NC(=S)NCCCN2CCCC2=O)cc1 was read as Luc counter inactive, ALDH1A1 block 0.0316µM and IMPase Li inh inactive.
`O=C(O)CCCCCNC(=O)/C=C/c1ccco1` gave LMNA splice mod inactive, Luc counter inactive, ALDH1A1 block inactive and IMPase Li inh inactive.
O=C1C(NS(=O)(=O)c2cccs2)=C(N2CCN(c3cccc(C(F)(F)F)c3)CC2)C(=O)c2ccccc21 was read as LMNA splice mod inconclusive, Luc counter inactive, HPGD block inactive, ALDH1A1 block inconclusive and IMPase Li inh inactive.
For CCC/C(=N\NC(=O)CNC(=O)/C=C/c1ccco1)c1ccccc1 the results were LMNA splice mod inactive, Luc counter inactive, HPGD block inactive, ALDH1A1 block inactive and IMPase Li inh inactive.
Screening Cc1cccc(OC2CCN(Cc3c(C(=O)N4CCCC4)nc4ccccn34)CC2)c1 returned Luc counter inactive, ALDH1A1 block inconclusive and IMPase Li inh inactive.
`O=C1CC(SCc2nc3ccccc3[nH]2)C(=O)N1c1ccc(F)cc1` (stereo not drawn) gave LMNA splice mod inactive, Luc counter inactive, HPGD block inactive, ALDH1A1 block 28µM and IMPase Li inh inactive.
COCCCNC(=O)c1nc2c(nnn2Cc2cc(C)ccc2C)c(=O)[nH]1 was read as LMNA splice mod inactive, Luc counter inactive, HPGD block 0.45µM, ALDH1A1 block inactive and IMPase Li inh inactive.
For Cc1ccc(CNc2ncnc(N)c2[N+](=O)[O-])cc1 the results were LMNA splice mod inactive, Luc counter inactive, ALDH1A1 block inactive and IMPase Li inh inactive.
S=C(NCc1ccccc1)N1CCn2cccc2C1c1cccnc1 (stereo not drawn) was read as Luc counter inactive, ALDH1A1 block 3.55µM and IMPase Li inh inconclusive.
For CCCSc1nnc(Sc2nnnn2-c2ccccc2)s1 the results were LMNA splice mod inconclusive, Luc counter inactive, HPGD block inactive, ALDH1A1 block 11.2µM and IMPase Li inh inactive.
CC1(C)CC(=O)C(C(C#Cc2ccccc2)C2=C(O)CC(C)(C)CC2=O)=C(O)C1 was read as LMNA splice mod inactive, Luc counter inactive, HPGD block 7.9µM, ALDH1A1 block 6.3µM and IMPase Li inh inactive.
For COc1ccc(O)c(C(=O)c2cnn(-c3ccccn3)c2)c1 the results were LMNA splice mod inactive, Luc counter inactive, ALDH1A1 block inactive and IMPase Li inh inactive.
For COc1ccc(Nc2nc(N3CCCCC3)c3ccccc3n2)cc1 the results were LMNA splice mod inconclusive, Luc counter inactive, HPGD block inconclusive, ALDH1A1 block 12.6µM and IMPase Li inh inactive.
Screening C=CCn1cc(/C=N/NC(=O)COc2cccc3cccnc23)c2ccccc21 returned LMNA splice mod inactive, Luc counter inactive, HPGD block inactive, ALDH1A1 block 18µM and IMPase Li inh inactive.
Screening O=C(NNc1nc2ccccc2s1)c1ccc(F)cc1 returned LMNA splice mod inconclusive, Luc counter inactive, HPGD block inactive, ALDH1A1 block inactive and IMPase Li inh inactive.
O=C(CSc1nccc(=O)[nH]1)Nc1ccc(F)c(Cl)c1 was read as LMNA splice mod inactive, Luc counter inactive, HPGD block inactive, ALDH1A1 block inconclusive and IMPase Li inh inactive.
For CC(C)NC(=O)NC(=O)COC(=O)c1cccc(S(=O)(=O)N2CCCCC2)c1 the results were LMNA splice mod inactive, Luc counter inactive, HPGD block inactive, ALDH1A1 block inactive and IMPase Li inh inactive.
